Test results reported in ChEMBL document CHEMBL1961873, “Compounds: GSK PKIS; Assays: Nanosyn kinase panel” (2012).

How the values were obtained:
[1] = biological target: T1, Serine/threonine-protein kinase D2 (Homo sapiens) (UniProt Q9BZL6); settings: at 1 µM;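 further: mean value of PRKD2 inhibition, from the GSK PKIS screening panel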
T1 sequence (whole entry): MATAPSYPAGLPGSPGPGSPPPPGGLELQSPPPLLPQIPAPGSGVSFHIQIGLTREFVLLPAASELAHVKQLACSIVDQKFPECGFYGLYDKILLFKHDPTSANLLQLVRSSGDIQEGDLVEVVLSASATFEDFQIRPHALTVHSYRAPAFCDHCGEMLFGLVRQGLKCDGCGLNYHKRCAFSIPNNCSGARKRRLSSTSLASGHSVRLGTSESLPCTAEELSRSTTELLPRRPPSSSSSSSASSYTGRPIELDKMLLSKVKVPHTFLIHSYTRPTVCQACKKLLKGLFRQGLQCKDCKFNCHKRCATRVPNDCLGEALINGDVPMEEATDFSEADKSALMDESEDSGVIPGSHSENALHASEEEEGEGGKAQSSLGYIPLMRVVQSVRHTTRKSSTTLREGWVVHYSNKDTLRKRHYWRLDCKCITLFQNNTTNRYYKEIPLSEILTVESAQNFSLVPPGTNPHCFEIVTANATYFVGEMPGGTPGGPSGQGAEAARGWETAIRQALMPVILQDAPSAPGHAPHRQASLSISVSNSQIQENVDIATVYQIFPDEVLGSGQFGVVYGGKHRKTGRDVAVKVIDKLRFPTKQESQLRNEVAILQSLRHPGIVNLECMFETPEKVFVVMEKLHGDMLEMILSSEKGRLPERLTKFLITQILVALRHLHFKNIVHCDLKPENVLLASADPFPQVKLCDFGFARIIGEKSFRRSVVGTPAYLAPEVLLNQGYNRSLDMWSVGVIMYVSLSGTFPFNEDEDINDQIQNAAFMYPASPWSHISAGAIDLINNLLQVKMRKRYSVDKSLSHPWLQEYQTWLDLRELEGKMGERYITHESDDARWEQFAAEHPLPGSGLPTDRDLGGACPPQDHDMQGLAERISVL

[2] = biological target: T2, Serine/threonine-protein kinase D3 (Homo sapiens) (UniProt O94806); settings: at 0.1 µM
T2 sequence (whole entry): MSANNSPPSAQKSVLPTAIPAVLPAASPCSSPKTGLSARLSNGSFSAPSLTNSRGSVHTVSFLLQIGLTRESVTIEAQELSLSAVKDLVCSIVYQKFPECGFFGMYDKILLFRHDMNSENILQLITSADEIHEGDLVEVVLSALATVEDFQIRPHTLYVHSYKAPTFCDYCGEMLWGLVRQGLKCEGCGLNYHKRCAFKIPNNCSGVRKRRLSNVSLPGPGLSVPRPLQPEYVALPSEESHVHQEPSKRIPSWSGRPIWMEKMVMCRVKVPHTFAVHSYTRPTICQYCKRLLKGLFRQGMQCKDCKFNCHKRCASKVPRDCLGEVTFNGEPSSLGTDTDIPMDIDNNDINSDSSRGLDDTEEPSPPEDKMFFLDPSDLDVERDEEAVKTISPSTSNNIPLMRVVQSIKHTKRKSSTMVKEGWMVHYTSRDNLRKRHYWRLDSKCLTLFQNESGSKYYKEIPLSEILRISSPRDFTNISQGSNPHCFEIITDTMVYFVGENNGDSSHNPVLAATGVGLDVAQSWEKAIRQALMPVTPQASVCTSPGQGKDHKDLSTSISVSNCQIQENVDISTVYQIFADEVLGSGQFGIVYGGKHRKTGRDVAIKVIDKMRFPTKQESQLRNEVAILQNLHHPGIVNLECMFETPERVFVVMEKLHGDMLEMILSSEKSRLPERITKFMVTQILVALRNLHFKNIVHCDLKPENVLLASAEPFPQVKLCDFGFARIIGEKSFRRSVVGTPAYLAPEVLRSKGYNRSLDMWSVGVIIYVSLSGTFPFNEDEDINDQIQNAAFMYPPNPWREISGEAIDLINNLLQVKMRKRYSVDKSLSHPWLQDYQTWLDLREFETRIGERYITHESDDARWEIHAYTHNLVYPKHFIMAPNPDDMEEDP

[3] = biological target: T2, Serine/threonine-protein kinase D3 (Homo sapiens); settings: at 1 µM
[4] = biological target: T3, cGMP-dependent protein kinase 1 (Homo sapiens) (UniProt Q13976); settings: at 0.1 µM
T3 sequence (whole entry): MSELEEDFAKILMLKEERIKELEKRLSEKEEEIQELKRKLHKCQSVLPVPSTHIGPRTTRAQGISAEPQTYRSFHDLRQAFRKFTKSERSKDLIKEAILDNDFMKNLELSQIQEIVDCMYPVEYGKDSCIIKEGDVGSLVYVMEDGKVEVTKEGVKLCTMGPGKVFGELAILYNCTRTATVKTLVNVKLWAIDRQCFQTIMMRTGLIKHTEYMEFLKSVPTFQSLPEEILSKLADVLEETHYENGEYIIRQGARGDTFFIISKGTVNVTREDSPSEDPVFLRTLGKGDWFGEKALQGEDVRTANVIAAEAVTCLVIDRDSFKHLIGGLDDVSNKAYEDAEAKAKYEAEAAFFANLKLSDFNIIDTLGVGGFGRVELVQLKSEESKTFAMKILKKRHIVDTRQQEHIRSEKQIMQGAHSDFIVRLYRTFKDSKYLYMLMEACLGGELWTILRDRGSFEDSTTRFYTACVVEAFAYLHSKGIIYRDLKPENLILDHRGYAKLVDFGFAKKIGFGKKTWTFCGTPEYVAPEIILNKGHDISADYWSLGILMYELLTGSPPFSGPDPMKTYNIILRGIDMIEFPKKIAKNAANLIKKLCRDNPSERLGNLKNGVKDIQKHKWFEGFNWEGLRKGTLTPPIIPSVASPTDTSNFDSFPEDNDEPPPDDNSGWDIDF

[5] = biological target: T3, cGMP-dependent protein kinase 1 (Homo sapiens); settings: at 1 µM
[6] = biological target: T4, cGMP-dependent protein kinase 2 (Homo sapiens) (UniProt Q13237); settings: at 0.1 µM
T4 sequence (whole entry): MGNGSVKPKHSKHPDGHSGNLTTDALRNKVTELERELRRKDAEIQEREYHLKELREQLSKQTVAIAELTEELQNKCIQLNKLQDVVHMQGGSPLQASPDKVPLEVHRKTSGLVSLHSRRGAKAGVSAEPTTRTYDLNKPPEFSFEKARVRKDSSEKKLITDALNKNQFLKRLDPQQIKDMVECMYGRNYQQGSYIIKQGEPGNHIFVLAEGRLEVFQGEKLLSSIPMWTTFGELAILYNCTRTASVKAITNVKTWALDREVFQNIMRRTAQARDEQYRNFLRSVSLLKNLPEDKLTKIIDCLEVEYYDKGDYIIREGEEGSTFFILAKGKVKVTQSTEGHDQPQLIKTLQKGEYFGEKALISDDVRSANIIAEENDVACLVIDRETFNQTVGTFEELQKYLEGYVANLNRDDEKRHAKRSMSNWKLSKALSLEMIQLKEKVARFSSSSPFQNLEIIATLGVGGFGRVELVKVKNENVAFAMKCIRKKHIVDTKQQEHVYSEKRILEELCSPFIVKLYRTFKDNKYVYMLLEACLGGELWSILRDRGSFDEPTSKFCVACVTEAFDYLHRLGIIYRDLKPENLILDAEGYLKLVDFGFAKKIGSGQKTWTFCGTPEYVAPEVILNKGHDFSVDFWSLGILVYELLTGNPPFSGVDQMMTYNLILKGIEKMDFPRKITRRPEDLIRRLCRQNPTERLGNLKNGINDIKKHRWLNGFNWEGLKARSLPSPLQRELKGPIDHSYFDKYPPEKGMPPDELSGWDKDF

[7] = biological target: T4, cGMP-dependent protein kinase 2 (Homo sapiens); settings: at 1 µM
[8] = biological target: T5, cAMP-dependent protein kinase catalytic subunit PRKX (Homo sapiens) (UniProt P51817); settings: at 0.1 µM
T5 sequence (whole entry): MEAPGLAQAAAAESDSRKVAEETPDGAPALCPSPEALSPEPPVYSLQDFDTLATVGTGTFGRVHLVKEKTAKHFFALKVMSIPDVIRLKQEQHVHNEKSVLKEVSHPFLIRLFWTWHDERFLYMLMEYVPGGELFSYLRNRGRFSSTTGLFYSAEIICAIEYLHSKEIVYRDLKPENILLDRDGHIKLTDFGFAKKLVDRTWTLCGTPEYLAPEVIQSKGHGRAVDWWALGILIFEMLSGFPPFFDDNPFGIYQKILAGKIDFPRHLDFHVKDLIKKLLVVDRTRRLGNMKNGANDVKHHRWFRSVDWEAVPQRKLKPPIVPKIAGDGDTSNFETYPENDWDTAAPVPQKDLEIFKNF

[9] = biological target: T5, cAMP-dependent protein kinase catalytic subunit PRKX (Homo sapiens); settings: at 1 µM
[10] = biological target: Rho-associated protein kinase 1 (Homo sapiens) (UniProt Q13464); settings: at 0.1 µM
[11] = biological target: Rho-associated protein kinase 1 (Homo sapiens) (UniProt Q13464); settings: at 1 µM
[12] = biological target: Rho-associated protein kinase 2 (Homo sapiens) (UniProt O75116); settings: at 0.1 µM
[13] = biological target: Rho-associated protein kinase 2 (Homo sapiens) (UniProt O75116); settings: at 1 µM
[14] = biological target: Ribosomal protein S6 kinase alpha-1 (Homo sapiens) (UniProt Q15418); settings: at 0.1 µM
[15] = biological target: Ribosomal protein S6 kinase alpha-1 (Homo sapiens) (UniProt Q15418); settings: at 1 µM
[16] = biological target: Ribosomal protein S6 kinase alpha-3 (Homo sapiens) (UniProt P51812); settings: at 0.1 µM
[17] = biological target: Ribosomal protein S6 kinase alpha-3 (Homo sapiens) (UniProt P51812); settings: at 1 µM
[18] = biological target: Ribosomal protein S6 kinase alpha-2 (Homo sapiens) (UniProt Q15349); settings: at 0.1 µM
[19] = biological target: Ribosomal protein S6 kinase alpha-2 (Homo sapiens) (UniProt Q15349); settings: at 1 µM
[20] = biological target: Ribosomal protein S6 kinase alpha-6 (Homo sapiens) (UniProt Q9UK32); settings: at 0.1 µM;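 further: reported value is the mean inhibition of RSK4, from the GSK PKIS kinase inhibitor screen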
Chain of Ribosomal protein S6 kinase alpha-6 (Homo sapiens) (Q9UK32 whole entry): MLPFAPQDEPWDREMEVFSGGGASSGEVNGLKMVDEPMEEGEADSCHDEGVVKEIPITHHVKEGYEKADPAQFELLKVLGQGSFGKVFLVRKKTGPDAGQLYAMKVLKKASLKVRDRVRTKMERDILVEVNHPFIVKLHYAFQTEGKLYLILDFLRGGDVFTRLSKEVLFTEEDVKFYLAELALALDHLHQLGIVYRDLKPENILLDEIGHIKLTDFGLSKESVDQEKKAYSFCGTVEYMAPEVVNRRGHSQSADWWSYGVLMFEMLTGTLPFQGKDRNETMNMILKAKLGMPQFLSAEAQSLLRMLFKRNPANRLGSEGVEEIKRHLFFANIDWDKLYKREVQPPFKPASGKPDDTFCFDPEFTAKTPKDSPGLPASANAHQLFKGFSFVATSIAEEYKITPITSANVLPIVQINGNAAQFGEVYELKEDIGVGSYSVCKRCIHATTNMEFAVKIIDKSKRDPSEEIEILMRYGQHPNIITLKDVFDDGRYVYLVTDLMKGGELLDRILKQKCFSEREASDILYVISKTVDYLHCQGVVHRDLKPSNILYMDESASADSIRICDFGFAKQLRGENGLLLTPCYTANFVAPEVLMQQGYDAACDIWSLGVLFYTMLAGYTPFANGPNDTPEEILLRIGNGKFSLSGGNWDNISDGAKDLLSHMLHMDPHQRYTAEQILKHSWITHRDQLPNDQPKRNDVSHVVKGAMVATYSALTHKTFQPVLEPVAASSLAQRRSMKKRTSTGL

Chain of Ribosomal protein S6 kinase alpha-2 (Homo sapiens) (Q15349 whole entry): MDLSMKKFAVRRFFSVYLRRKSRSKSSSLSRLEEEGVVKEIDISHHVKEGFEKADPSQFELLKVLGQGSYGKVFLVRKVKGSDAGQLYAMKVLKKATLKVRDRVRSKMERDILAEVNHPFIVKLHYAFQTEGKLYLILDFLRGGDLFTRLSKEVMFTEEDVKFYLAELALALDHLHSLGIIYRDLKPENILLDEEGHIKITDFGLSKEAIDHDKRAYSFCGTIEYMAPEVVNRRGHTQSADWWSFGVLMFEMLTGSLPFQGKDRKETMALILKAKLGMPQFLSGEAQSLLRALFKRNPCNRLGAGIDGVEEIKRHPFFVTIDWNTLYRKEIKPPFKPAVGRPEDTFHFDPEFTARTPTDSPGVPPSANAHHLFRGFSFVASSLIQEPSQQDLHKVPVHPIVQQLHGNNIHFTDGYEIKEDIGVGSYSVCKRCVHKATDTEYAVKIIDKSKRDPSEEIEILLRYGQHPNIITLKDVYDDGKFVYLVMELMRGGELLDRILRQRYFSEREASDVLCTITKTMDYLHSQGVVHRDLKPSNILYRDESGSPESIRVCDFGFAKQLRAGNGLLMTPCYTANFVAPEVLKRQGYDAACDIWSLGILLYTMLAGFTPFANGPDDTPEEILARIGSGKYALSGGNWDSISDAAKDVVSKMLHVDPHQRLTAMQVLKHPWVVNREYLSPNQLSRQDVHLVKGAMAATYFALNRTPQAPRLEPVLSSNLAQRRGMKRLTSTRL
Chain of Rho-associated protein kinase 1 (Homo sapiens) (Q13464 2-1354 limits assumed): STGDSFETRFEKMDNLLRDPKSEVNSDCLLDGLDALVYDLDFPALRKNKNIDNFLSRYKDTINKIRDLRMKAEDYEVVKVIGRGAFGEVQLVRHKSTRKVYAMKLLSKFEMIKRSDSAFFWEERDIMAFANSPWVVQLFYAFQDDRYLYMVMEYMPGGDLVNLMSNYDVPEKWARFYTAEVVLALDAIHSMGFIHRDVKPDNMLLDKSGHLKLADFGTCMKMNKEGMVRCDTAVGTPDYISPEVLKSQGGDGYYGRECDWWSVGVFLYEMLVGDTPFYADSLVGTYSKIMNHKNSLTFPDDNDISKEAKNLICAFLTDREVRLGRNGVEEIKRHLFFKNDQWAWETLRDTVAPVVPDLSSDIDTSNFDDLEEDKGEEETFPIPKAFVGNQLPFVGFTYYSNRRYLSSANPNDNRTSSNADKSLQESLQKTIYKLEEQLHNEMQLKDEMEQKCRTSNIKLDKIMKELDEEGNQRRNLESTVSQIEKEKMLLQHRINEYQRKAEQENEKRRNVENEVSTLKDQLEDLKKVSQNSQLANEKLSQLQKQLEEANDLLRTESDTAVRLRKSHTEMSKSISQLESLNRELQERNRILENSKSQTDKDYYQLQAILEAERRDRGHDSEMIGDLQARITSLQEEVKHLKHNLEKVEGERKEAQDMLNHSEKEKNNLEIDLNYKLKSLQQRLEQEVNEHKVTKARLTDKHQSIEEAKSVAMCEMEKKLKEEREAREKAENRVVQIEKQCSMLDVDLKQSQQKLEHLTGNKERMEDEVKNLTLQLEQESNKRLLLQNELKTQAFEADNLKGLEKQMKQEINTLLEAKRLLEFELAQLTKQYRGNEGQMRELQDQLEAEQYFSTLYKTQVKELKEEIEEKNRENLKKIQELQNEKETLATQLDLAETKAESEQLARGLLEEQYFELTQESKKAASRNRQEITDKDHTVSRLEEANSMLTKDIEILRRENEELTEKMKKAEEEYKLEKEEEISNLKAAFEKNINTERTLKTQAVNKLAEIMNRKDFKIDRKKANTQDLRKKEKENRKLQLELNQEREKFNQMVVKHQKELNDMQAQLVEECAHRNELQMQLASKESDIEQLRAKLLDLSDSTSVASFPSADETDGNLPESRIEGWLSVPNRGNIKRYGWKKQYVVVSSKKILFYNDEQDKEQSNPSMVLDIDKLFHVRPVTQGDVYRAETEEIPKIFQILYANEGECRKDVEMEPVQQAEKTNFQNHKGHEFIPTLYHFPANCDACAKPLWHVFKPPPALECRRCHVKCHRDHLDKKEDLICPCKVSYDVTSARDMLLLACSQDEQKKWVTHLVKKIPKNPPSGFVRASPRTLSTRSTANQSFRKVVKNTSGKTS
Chain of Ribosomal protein S6 kinase alpha-1 (Homo sapiens) (Q15418 whole entry): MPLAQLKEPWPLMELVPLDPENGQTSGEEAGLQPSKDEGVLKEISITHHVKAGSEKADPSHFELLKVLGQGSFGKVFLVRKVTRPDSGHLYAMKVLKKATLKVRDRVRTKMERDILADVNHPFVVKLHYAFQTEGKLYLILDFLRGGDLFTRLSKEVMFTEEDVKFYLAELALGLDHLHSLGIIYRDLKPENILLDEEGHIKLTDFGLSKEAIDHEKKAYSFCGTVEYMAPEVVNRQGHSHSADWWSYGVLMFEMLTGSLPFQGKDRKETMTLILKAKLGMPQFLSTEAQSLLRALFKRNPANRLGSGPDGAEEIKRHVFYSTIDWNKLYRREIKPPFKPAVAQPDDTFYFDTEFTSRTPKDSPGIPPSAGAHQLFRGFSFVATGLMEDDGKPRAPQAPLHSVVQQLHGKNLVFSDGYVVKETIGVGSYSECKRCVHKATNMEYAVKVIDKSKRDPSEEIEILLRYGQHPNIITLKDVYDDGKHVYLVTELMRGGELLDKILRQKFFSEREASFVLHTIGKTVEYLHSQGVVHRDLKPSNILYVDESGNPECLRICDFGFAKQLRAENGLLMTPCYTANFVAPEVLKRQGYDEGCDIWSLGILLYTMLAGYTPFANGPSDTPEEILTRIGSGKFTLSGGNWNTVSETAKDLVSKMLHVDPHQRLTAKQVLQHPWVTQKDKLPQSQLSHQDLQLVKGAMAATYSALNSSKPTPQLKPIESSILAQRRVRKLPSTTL
Chain of Rho-associated protein kinase 2 (Homo sapiens) (O75116 whole entry, looked up): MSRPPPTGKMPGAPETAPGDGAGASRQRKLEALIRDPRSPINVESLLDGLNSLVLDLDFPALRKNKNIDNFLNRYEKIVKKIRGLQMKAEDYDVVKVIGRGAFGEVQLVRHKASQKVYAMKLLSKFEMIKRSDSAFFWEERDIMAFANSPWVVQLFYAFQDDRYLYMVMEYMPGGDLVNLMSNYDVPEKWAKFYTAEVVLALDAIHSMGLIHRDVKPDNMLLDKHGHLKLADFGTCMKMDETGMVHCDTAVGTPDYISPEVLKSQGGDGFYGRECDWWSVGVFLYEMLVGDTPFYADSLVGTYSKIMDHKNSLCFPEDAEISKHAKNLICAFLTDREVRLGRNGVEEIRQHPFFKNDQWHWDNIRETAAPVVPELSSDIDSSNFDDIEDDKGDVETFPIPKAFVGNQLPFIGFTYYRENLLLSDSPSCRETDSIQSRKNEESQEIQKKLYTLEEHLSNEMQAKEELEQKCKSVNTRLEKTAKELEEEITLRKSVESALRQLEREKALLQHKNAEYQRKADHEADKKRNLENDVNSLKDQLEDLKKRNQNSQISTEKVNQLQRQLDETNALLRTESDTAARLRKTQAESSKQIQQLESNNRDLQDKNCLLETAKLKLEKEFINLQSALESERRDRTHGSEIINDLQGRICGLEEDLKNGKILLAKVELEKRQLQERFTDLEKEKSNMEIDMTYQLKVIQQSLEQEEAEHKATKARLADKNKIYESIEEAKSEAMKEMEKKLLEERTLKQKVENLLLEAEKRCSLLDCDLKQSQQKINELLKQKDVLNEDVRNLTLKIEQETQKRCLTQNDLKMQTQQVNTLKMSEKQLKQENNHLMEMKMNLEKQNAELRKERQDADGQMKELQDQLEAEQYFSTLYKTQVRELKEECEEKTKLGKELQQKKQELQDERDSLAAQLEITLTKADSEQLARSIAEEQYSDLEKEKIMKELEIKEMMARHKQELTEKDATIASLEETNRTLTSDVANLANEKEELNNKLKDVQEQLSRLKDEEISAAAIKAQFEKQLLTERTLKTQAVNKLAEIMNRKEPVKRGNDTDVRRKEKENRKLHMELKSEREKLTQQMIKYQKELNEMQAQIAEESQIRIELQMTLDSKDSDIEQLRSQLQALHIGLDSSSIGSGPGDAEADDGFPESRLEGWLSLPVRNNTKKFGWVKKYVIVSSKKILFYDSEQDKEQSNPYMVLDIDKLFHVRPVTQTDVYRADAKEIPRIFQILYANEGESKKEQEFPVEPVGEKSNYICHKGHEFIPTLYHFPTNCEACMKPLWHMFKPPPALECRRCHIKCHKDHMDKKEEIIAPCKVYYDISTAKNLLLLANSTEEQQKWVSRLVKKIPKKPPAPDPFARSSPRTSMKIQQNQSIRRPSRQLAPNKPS

Row | SMILES | inhibition [1] [%] | inhibition [2] [%] | inhibition [3] [%] | inhibition [4] [%] | inhibition [5] [%] | inhibition [6] [%] | inhibition [7] [%] | inhibition [8] [%] | inhibition [9] [%] | inhibition [10] [%] | inhibition [11] [%] | inhibition [12] [%] | inhibition [13] [%] | inhibition [14] [%] | inhibition [15] [%] | inhibition [16] [%] | inhibition [17] [%] | inhibition [18] [%] | inhibition [19] [%] | inhibition [20] [%]
1 | COc1cc(N2CCN(C(C)C)CC2)ccc1Nc1nc(Nc2ccc(F)cc2C(=O)NC[C@@H](O)CO)c2cc[nH]c2n1 | 17.5 | 3.93 | 20.7 | 7.74 | 35.1 | 2.82 | 8.2 | 2.99 | 6.02 | 1.24 | 2.04 | 4.24 | 8.05 | 3.27 | 12.1 | 2.71 | 7.3 | 3.45 | 5.13 | 2.51
2 | COc1cc2ncn(-c3cc(OCc4cccs4)c(C(N)=O)s3)c2cc1OC | -0.96 | -1.14 | -2.04 | 3.61 | 7.44 | 3.73 | 6.83 | 3.18 | -3.65 | 2.39 | 2.63 | 3.91 | 11.3 | 4.14 | 12.6 | 3.71 | 11.8 | 2.98 | 9.31 | 1.53
3 | COC(=O)Nc1nc2ccc(Sc3ccc(NC(=O)Nc4cc(C(F)(F)F)ccc4F)cc3)cc2[nH]1 | 0.52 | 1.06 | 0.51 | 0.91 | 1.52 | -0.08 | 0.57 | 0.23 | -1.11 | -0.63 | -0.72 | 0.53 | -0.19 | -0.4 | 0.24 | -0.27 | -1.87 | 47.7 | 2.97 | 48.6
4 | COc1cc(Nc2ncc(-c3ccccc3)o2)cc(OC)c1OC | -0.05 | -1.81 | -1.6 | 1.84 | 1.3 | -0.12 | 1.47 | 0.22 | 0.75 | 0.49 | 1.85 | -0.74 | 3.74 | 0.23 | 3.07 | 0.02 | 2.83 | 0.65 | 6.88 | 0.47
5 | O=C1Nc2ccc(I)cc2C1=Cc1cc(Br)c(O)c(Br)c1 | 1.24 | 3.73 | 3.16 | 3.82 | 5.76 | 2.47 | 6.45 | 0.49 | 2.04 | 2.76 | 2.32 | 2.42 | 4.03 | 0.5 | 2.27 | 1.27 | 1.7 | 2.5 | 3.82 | 1.37
6 | CCS(=O)(=O)c1ccc(OC)c(Nc2ncc(-c3ccccc3Cl)o2)c1 | 1.98 | 0.34 | 0.32 | 1.27 | 3.79 | 0.72 | 2.95 | 0.64 | 0.38 | -0.11 | -0.3 | 1.15 | 2.53 | 1.95 | 5.76 | 0.57 | 4.01 | 0.2 | 4.26 | 2.01
